Among the data in PubChem BioAssay (NCATS) are Potency, activity, negative = cell killing and max response values, retold here.

Assay [1] deals with C33A. Nature of the assay: Primary qHTS to identify gynecologic anti-cancer compounds using libraries of approved drugs and bioactive compounds (AID 1345084). Note: % is set by controls: 0 for no effect and ±100 for the full control effect; nearly all actives have a fitted effect of over 55% in size. Particulars: Gynecologic cancer cell panel viability, ATPlite luminescence, 48 h; series mostly up to 57.5 µM. A digest of the protocol:
(§1)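 Luminescence from the ATPlite ATP-monitoring reagent indicates viable cell number; lower signal means cytotoxicity. Cells received compound 16 h after seeding and were exposed for 48 h across five concentrations.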
(In general: In qHTS, concentration-response curves come from the screen itself.)

The subject of assay [2] is CAOV3. The description is as above. To be noted: Gynecologic cancer cell panel viability, ATPlite luminescence, 48 h; series mostly up to 57.5 µM. A digest of the protocol: as §1
Assay [3] has as its system CASKI. The description is as above. Particulars: Gynecologic cancer cell panel viability, ATPlite luminescence, 48 h; series mostly up to 57.5 µM. A digest of the protocol:
as §1
In general terms: Cellular ATP, detected with luciferase, serves as a proxy for viable cell number.

Assay [4] deals with Es-2. The description is as above. Particulars: Gynecologic cancer cell panel viability, ATPlite luminescence, 48 h; series mostly up to 57.5 µM. In a few lines: as §1
The subject of assay [5] is HeLa. The description is as above. To be noted: Gynecologic cancer cell panel viability, ATPlite luminescence, 48 h; series mostly up to 57.5 µM. A digest of the protocol: as §1
For assay [6], the system named is Hek293T. Described as above. Particulars: Gynecologic cancer cell panel viability, ATPlite luminescence, 48 h, control line for the selectivity index; series mostly up to 57.5 µM. A digest of the protocol:
as §1

The test system of assay [7] is JEG-3. Described as above. Particulars: Gynecologic cancer cell panel viability, ATPlite luminescence, 48 h; series mostly up to 57.5 µM. In a few lines:
as §1

Assay [8] has as its system OV90. Described as above. To be noted: Gynecologic cancer cell panel viability, ATPlite luminescence, 48 h; series mostly up to 57.5 µM. A digest of the protocol:
as §1

In assay [9] the test system is PA-1. Described as above. To be noted: Gynecologic cancer cell panel viability, ATPlite luminescence, 48 h; series mostly up to 57.5 µM. In a few lines: as §1
Assay [10] relates to SKOV3. Described as above. Particulars: Gynecologic cancer cell panel viability, ATPlite luminescence, 48 h; series mostly up to 57.5 µM. A digest of the protocol: as §1
The test system of assay [11] is Tov-21-G. The description is as above. To be noted: Gynecologic cancer cell panel viability, ATPlite luminescence, 48 h; series mostly up to 57.5 µM. In a few lines:
as §1

Assay [12] has as its system Tov112D. Described as above. To be noted: Gynecologic cancer cell panel viability, ATPlite luminescence, 48 h; series mostly up to 57.5 µM. In a few lines: as §1
Assay [13] in a line: Drug repurposing screens with cells derived from glioblastoma tumor samples (AID 1345199). Note: % is set by controls: 0 for no effect and ±100 for the full control effect; nearly all actives have a fitted effect of over 40% in size. To be noted: GBM patient neurospheres viability, ATP luminescence, 48 h. A digest of the protocol:
(§2)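 Four patient lines of CD133+ GBM neurospheres were screened at several concentrations; hits were retested in those lines plus three slower-growing GBM lines, using 48-hour treatment and ATP-based viability.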

The subject of assay [14] is astro. Described as above. To be noted: viability, ATP luminescence, 48 h; series mostly up to 45.9 µM. In a few lines: as §2
In assay [15] the target is Nuclear receptor subfamily 1 group I member 2 (Rattus norvegicus) (UniProt Q9R1A7). Nature of the assay: qHTS assay for small molecule activators of the rat pregnane X receptor (rPXR) signaling pathway (AID 651751; call rule not given here; note: 0% is about no effect). Particulars: rPXR reporter cells, luciferase (One-Glo), 24 h.
Chain of Nuclear receptor subfamily 1 group I member 2 (Rattus norvegicus) (Q9R1A7 whole entry, looked up): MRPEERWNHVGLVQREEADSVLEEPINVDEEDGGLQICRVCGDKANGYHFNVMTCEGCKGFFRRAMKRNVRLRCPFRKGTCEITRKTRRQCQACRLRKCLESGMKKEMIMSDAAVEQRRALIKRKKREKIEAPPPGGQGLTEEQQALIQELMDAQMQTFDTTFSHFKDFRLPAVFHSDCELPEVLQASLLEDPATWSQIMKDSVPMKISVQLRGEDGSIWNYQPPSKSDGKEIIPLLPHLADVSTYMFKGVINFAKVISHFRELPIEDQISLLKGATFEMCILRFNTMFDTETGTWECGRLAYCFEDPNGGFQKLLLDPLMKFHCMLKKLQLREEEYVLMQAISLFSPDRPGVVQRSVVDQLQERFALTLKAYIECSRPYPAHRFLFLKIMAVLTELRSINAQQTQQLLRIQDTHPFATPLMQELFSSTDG
Assay [16] concerns MKL-2. Nature of the assay: qHTS assay to identify novel small-molecules to repurpose for Merkel cell carcinoma treatment (AID 1296009). Note: nearly all actives have a fitted effect of over 60% in size. Note: potency is the fitted concentration of half-maximal effect. Particulars: MCC and control cell lines, CellTiter-Glo viability, 72 h; series mostly up to 46 µM. In a few lines: (§3)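 Cells were treated for 72 hr at 37 degree celsius with compounds in 8- or 11-point dose response. Viability was read by CellTiter-Glo luminescence, normalized to no-cell (cytotoxicity) and DMSO controls.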

The subject of assay [17] is UISO. Described as above. Particulars: MCC and control cell lines, CellTiter-Glo viability, 72 h; series mostly up to 46 µM. A digest of the protocol:
as §3

Assay [18] deals with WaGa. The description is as above. Particulars: MCC and control cell lines, CellTiter-Glo viability, 72 h; series mostly up to 46 µM. A digest of the protocol: as §3
[19] abbreviates: at 45.9 µM (top of the series), tumour line B.
[20] abbreviates: at 45.9 µM (top of the series), tumour line D.
Setting [21] is: at 46 µM (top of the series), tumour line A.
The mark [22] stands for this setting: at 46.1 µM (top of the series), tumour line C.

Values without a mark were called inactive. Results filed as inconclusive are left out. Active and inactive are the calls of the source. Unless noted, calls come from the whole dose curve; as a rule, active = well fitted curve in the direction sought with a large enough effect; inconclusive = small, poorly fitted or top-dose-only effect, or another doubt; inactive = no such curve, though single readings can be large; an effect the other way counts as inactive or inconclusive.

In the case of `Cn1c(=O)c2[nH]cnc2n(C)c1=O`, the Potency entry in assay [1], in [2], in [3], in [4], in assay [5] and in assay [6] was “inactive” throughout. In addition, the Potency result in assay [7], in assay [8], in assay [9], in assay [10], in assay [11] and in [12] was “inactive” in each case. Besides, the Potency entry in [14] was “inactive”. Besides, the activity, negative = cell killing in [13] (setting [19]) was -8.57%; in [13] (setting [20]), -12.3%; in assay [13] (setting [21]), -8.84%; in assay [13] (setting [22]), -5.36%. The max response in assay [15] is 5.46%.
Consider `CN1CCN(CCCN2c3ccccc3Sc3ccc(Cl)cc32)CC1`, for which the Potency in assay [16] was 11.8 µM (active). In addition, the Potency entry in [17], in [1], in assay [2], in assay [3], in assay [4] and in assay [5] was “inactive” throughout. Moreover, the Potency entry in assay [6], in [7], in assay [10], in [11] and in [12] was “inactive” each time.
Consider `COc1cc2nc(N3CCN(C(=O)c4ccco4)CC3)nc(N)c2cc1OC`, for which the Potency in assay [16] was 16.6 µM (active); in assay [18], 20.9 µM (active). Also, the Potency entry in assay [1], in assay [3], in assay [5] and in assay [12] was “inactive” throughout.
With `CCOC(=O)c1ncn2c1CN(C)C(=O)c1cc(F)ccc1-2`, the Potency entry in [1], in [2], in [3], in assay [4], in assay [5] and in assay [6] was “inactive” throughout. For the same compound, the Potency result in assay [7], in [8], in [9], in assay [10], in assay [11] and in assay [12] was “inactive” in each case. The Potency entry in assay [14] is “inactive”. For the same compound, the activity, negative = cell killing is -16% in assay [13] (setting [19]), 3.15% in assay [13] (setting [20]) and 4.97% in assay [13] (setting [22]).
As for `C[C@](N)(Cc1ccc(O)c(O)c1)C(=O)O`, the Potency entry in assay [16], in assay [17], in assay [18], in [1], in assay [3] and in [4] was “inactive” throughout. The Potency entry in assay [5], in assay [6], in assay [8], in assay [9], in [10] and in assay [11] was “inactive” each time. The Potency result in assay [12] was “inactive”. The activity, negative = cell killing was -10.5% in [13] (setting [19]), -4.46% in assay [13] (setting [20]) and 1.22% in assay [13] (setting [22]). Further, in [15], the max response is -1.2%.
With `O=C(C1CCCCC1)N1CC(=O)N2CCc3ccccc3C2C1` (centres undefined), the Potency result in assay [1], in assay [2], in assay [3], in assay [4], in assay [5] and in [6] was “inactive” each time. The Potency entry in assay [7], in assay [8], in [9], in assay [10], in assay [11] and in assay [12] was “inactive” in each case. Further, the Potency entry in assay [14] was “inactive”. In addition, the activity, negative = cell killing in assay [13] (setting [19]) was -15.1%; in [13] (setting [20]), -7.27%; in assay [13] (setting [22]), -6.57%.
For the compound `CCC1(c2ccccc2)C(=O)NCNC1=O`, the Potency entry in assay [1], in assay [2], in assay [3], in assay [4], in assay [5] and in [6] was “inactive” throughout. Moreover, the Potency result in assay [7], in assay [8], in assay [9], in assay [10], in assay [11] and in [12] was “inactive” throughout. In addition, the activity, negative = cell killing is -7.45% in assay [13] (setting [19]), 9.05% in [13] (setting [20]), -15.2% in assay [13] (setting [21]) and -6.01% in assay [13] (setting [22]).
In the case of `CC1(CN2CCC(n3c(=O)[nH]c4ccccc43)CC2)OCc2ccccc2-n2cccc21` (centres undefined), the Potency result in assay [16], in assay [17], in assay [18], in assay [1], in assay [3] and in [4] was “inactive” each time. The Potency result in assay [5], in assay [6], in assay [7], in assay [9], in assay [10] and in [11] was “inactive” each time. Further, the Potency entry in assay [12] is “inactive”.
